Results reported in PubChem BioAssay.
The source made the active and inactive calls. Unless noted, how the calls were made is not given here.

Key:
[1] = resazurin metabolic signal in HepG2 cells – cell-based, resazurin fluorescence, 24 h, PK04 Diversity Set, profiling panel (AID 1172); conditions: HepG2 viability, higher = more signal; further: test concentration not given here
[2] = budding yeast growth changes without added modifier – OD600, strain BY4716, 24 h, basal condition, primary screen (AID 1173); conditions: S. cerevisiae BY4716 growth, OD600, 24 h; higher = more signal, called active from +8 up or from −8 down
[3] = viability profiling in MM1S myeloma cells – cell-based, resazurin fluorescence, basal, 24 h, PK04 Diversity Set, profiling panel (AID 1174); conditions: higher = more signal, called active from +8 up or from −8 down;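 further: MM1S multiple myeloma cell line; test concentration not given here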
[4] = target: Dihydroorotate dehydrogenase (quinone), mitochondrial (Plasmodium falciparum (isolate 3D7)) (UniProt Q08210); assay: inhibition of P. falciparum DHODH – biochemical, C-terminal His tag, absorbance 600 nm, primary screen (AID 1175); conditions: PfDHODH enzyme, DCIP absorbance 600 nm; higher = more signal, called active from +8 up or from −8 down;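 further: recombinant parasite enzyme with a five histidine tag at its C terminus; test concentration not given here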
[5] = inhibition of PAO1 biofilm formation – strain PAO1, LB-PBS medium, absorbance 600 nm, primary screen (AID 1176); further: test concentration not given here; conditions: P. aeruginosa PAO1 growth/biofilm, A600, 12 h; higher = more signal
[6] = growth modulation of vineyard yeast isolate – strain RM11-1a, OD600, basal, 24 h, primary screen (AID 1177);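 further: cultures grown under basal conditions with no added stressor; test concentration not given here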; conditions: S. cerevisiae RM11-1a growth, OD600, 24 h; higher = more signal, called active from +8 up or from −8 down
[7] = growth of efflux-deficient E. coli DRC39 – strain DRC39, OD650, 24 h, E. coli filamentation inducers, primary screen (AID 1178);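 further: growth measured as culture turbidity by optical density at 650 nm; test concentration not given here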; conditions: E. coli DRC39 acrAB, higher = more signal, called active from +8 up or from −8 down
[8] = growth of efflux-deficient E. coli DRC39 – strain DRC39, OD650, 48 h, E. coli filamentation inducers, primary screen (AID 1179);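 further: screen aims at cell division blockers that make cells filament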; conditions: E. coli DRC39 delta-acrAB growth, higher = more signal, called active from +8 up or from −8 down
[9] = viability profiling in RPMI8226 myeloma cells – cell-based, resazurin fluorescence, basal, 24 h, PK04 Diversity Set, profiling panel (AID 1180); conditions: higher = more signal;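 further: RPMI8826 multiple myeloma cell line at 5000 cells per well; test concentration not given here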
[10] = target: E3 ubiquitin-protein ligase XIAP (Homo sapiens) (UniProt P98170); assay: small molecules binding XIAP protein – biophysical, small-molecule microarray, fluorescence 635 nm, primary screen (AID 1181); conditions: higher = more signal;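 further: score merges 667 nm emission and signal to noise over triplicate slides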
E3 ubiquitin-protein ligase XIAP (Homo sapiens), sequence (P98170 whole entry, looked up): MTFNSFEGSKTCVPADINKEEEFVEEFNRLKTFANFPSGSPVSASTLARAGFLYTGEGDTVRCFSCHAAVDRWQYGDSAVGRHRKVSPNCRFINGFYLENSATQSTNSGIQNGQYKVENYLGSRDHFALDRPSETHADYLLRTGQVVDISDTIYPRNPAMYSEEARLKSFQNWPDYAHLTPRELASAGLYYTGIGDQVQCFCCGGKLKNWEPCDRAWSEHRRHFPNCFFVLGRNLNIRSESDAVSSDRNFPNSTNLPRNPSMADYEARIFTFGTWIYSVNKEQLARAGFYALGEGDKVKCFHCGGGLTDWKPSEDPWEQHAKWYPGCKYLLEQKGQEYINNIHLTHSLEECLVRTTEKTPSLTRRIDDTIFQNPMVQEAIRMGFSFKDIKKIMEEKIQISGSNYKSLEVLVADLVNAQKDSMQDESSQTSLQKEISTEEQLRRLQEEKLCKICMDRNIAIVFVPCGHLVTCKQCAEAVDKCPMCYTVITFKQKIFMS

Dihydroorotate dehydrogenase (quinone), mitochondrial (Plasmodium falciparum (isolate 3D7)), sequence (Q08210 whole entry, looked up): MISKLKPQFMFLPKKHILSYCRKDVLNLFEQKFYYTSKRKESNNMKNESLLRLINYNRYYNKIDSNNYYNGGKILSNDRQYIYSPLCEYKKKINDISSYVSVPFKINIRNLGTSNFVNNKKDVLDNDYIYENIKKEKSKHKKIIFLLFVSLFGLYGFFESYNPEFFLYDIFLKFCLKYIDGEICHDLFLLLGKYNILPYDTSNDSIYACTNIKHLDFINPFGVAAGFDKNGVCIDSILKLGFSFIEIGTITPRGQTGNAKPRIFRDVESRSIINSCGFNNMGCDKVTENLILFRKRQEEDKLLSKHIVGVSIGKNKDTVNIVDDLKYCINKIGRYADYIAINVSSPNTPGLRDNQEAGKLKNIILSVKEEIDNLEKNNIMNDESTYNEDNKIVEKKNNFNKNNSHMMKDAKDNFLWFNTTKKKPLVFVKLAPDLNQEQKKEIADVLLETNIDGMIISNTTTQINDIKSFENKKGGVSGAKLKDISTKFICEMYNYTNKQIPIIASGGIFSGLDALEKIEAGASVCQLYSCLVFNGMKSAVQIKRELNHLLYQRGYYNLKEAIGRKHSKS

| Compound | z-score [1] | z-score [2] | z-score [3] | composite z-score [4] | z-score [5] | z-score [6] | z-score [7] | z-score [8] | z-score [9] | composite z-score [10] |
| --- | --- | --- | --- | --- | --- | --- | --- | --- | --- | --- |
| [N-]=[N+]=NCc1ccccc1C[C@]1(C(=O)N2CCCCC2)N=C(c2ccc(OCCCO)cc2)O[C@H]1c1ccccc1N=[N+]=[N-] | 0.297 | 0.264 (inactive) | -2.36 (inactive) | 0.168 (inactive) | 0.426 (inactive) | 0.875 (inactive) | 0.173 (inactive) | -0.446 (inactive) | -2.4 | -0.332 |
| COCCOC(=O)N1C(=O)[C@@]2(c3cc(C#CCC(C(=O)OC)C(=O)OC)ccc31)[C@H](c1ccccc1OCCO)N1[C@H](c3ccccc3)[C@H](c3ccccc3)OC(=O)[C@H]1[C@@H]2C(=O)N1CCN(c2ncccn2)CC1 | 0.326 | 2.4 (inactive) | 1.04 (inactive) | -0.388 (inactive) | 3.18 (inactive) | 3.19 (inactive) | 0.862 (inactive) | 0.519 (inactive) | -0.83 | -0.0095 |
| CC(C)C(=C=CC[C@@H](O)c1ccc(OCCO)cc1)C[C@@H](O)c1ccccn1 | -0.287 | -0.492 (inactive) | -0.426 (inactive) | -11.9 (active) | 0.85 (inactive) | 0.406 (inactive) | -0.235 (inactive) | -0.0608 (inactive) | -0.538 | 0.273 |
| CCCCCN1CC=CC23O[C@@H]4/C=C\CCC(C)OC(=O)C4[C@H]2C(=O)N(C(C)CO)[C@@H]3C1=O (stereo not given in full) | 0.194 | 0.142 (inactive) | -0.139 (inactive) | 0.005 (inactive) | -0.0153 (inactive) | 0.449 (inactive) | 0.866 (inactive) | 0.657 (inactive) | 1.07 | -0.127 |
| O=C(c1ccccc1)N1Cc2ccccc2C[C@@]2(COC(c3ccc(OCCCO)cc3)=N2)C1=O | 1.05 | -0.264 (inactive) | 0.26 (inactive) | 0.574 (inactive) | 0.248 (inactive) | 2.02 (inactive) | -0.0674 (inactive) | -0.564 (inactive) | 0.263 | -0.231 |
| O=C1O[C@H](c2ccccc2)[C@H](c2ccccc2)N2[C@H]1[C@@H](C(=O)N1CCCCCCC1)[C@]1(C(=O)Nc3ccc(C#CC4=CCCCC4)cc31)[C@H]2c1ccc(OCCO)cc1 | -0.881 | 0.362 (inactive) | 0.241 (inactive) | -0.585 (inactive) | 2.25 (inactive) | 0.6 (inactive) | 0.825 (inactive) | 0.286 (inactive) | 0.326 | 1.08 |
| C=CCNC(=O)[C@@H]1[C@H]2C(=O)O[C@H](c3ccccc3)[C@H](c3ccccc3)N2[C@H](c2ccc(O)cc2)[C@@]12C(=O)N(C(=O)OCCOC)c1ccc(C#CCNC(N)=O)cc12 | -0.0359 | 0.0215 (inactive) | -0.0272 (inactive) | -1.74 (inactive) | 0.318 (inactive) | -0.586 (inactive) | 0.916 (inactive) | 1.39 (inactive) | 0.302 | -0.17 |
| COC(=O)[C@@]1(Cc2ccc(F)cc2)[C@H]2c3cc(C(=O)N(C)C)n(Cc4ccc(Cl)c(C(F)(F)F)c4)c3C[C@H]2CN1C(=O)c1ccccc1 | -0.81 | 0.359 (inactive) | -2.72 (inactive) | 0.117 (inactive) | 1.09 (inactive) | -0.285 (inactive) | -1.2 (inactive) | -0.531 (inactive) | -3.26 | 0.929 |
| COCCOC(=O)N1C(=O)[C@@]2(c3cc(C#CCCO)ccc31)[C@H](C(N)=O)[C@H]1C(=O)O[C@H](c3ccccc3)[C@H](c3ccccc3)N1[C@@H]2c1ccc(O)cc1 | -0.256 | -0.089 (inactive) | 0.0773 (inactive) | -0.176 (inactive) | 0.181 (inactive) | -0.204 (inactive) | 0.125 (inactive) | -0.176 (inactive) | -0.104 | 0.142 |
| CCOC(=O)C[C@H]1[C@H](OC(=O)c2cc3ccccc3oc2=O)[C@@H](NC(=O)c2ccccc2)c2cc(OCCCO)ccc2N1C(=O)c1ccc2ccccc2n1 | -0.359 | -0.594 (inactive) | -1.04 (inactive) | 0.542 (inactive) | -0.246 (inactive) | -0.5 (inactive) | -0.741 (inactive) | -1.2 (inactive) | -1.16 | -0.28 |
| COc1ccc(C(=O)Nc2ccc(CN3C(=O)[C@]4(O[C@H](CCO)[C@@H]([Si](C)(C)c5ccc(OC)cc5)[C@@H]4C)c4ccccc43)cc2)cc1 | -5.44 | -3.84 (inactive) | -9.1 (active) | 0.132 (inactive) | 2.16 (inactive) | 4.35 (inactive) | 0.65 (inactive) | -0.416 (inactive) | -6.25 | 0.0623 |
| C=C(COC)C(=O)CC[C@@H](OC(C)=O)c1ccc(CO)o1 | -0.173 | 0.227 (inactive) | 0.145 (inactive) | -3.24 (inactive) | 0.838 (inactive) | -1.23 (inactive) | -0.216 (inactive) | -0.107 (inactive) | 0.0972 | 0.383 |
| CCCC[C@@H]1C[C@H]1[C@@H](NC(=O)c1ccco1)c1ccccc1C(F)(F)F | -0.153 | 1.67 (inactive) | -1.25 (inactive) | -0.265 (inactive) | -0.0298 (inactive) | -0.064 (inactive) | -0.714 (inactive) | -0.127 (inactive) | -0.594 | 0.271 |
| C=CC[C@@]12N=C(c3ccc(OCCCO)cc3)O[C@@H]1c1ccccc1N(C)C2=O | -0.0241 | -0.926 (inactive) | -2.53 (inactive) | 0.579 (inactive) | 0.0684 (inactive) | 1.46 (inactive) | 0.817 (inactive) | 1.18 (inactive) | -0.912 | 0.368 |
| COC(=O)[C@H](Cc1ccccc1)N1CC2=C[C@@H](C3CC3)n3c(=O)n(C)c(=O)n3[C@H]2[C@@H]1[C@@H](O)Cc1ccccc1 | -0.0568 | -1.18 (inactive) | -1.07 (inactive) | -0.174 (inactive) | 0.0937 (inactive) | -0.143 (inactive) | -0.172 (inactive) | -0.228 (inactive) | 0.358 | -0.142 |
| CC(C)NC(=O)[C@@]1(c2ccc([N+](=O)[O-])cc2)CC(=O)N(C2CCCCC2)[C@@H]1c1ccc(CO)cc1I | -0.752 | -0.148 (inactive) | 0.507 (inactive) | 0.968 (inactive) | -0.0469 (inactive) | 1.4 (inactive) | 0.543 (inactive) | 0.0026 (inactive) | 0.636 | -0.177 |
| CC(C)N1C(=O)c2ccccc2[C@](C)(C(=O)NCCN2CCOCC2)[C@@H]1c1ccc(CO)cc1 | 0.0412 | 0.567 (inactive) | -0.139 (inactive) | 1.11 (inactive) | 0.484 (inactive) | 1.41 (inactive) | -0.0268 (inactive) | -0.582 (inactive) | -0.44 | 0.126 |
| [N-]=[N+]=NCc1ccccc1[C@@H]1OC(c2ccc(OCCCO)cc2)=N[C@]1(Cc1ccccc1)C(=O)NCC(O)CO (stereo not given in full) | 0.597 | -0.293 (inactive) | -0.869 (inactive) | -0.0408 (inactive) | 1.35 (inactive) | -0.0888 (inactive) | -0.151 (inactive) | -0.465 (inactive) | -0.665 | -0.0294 |
| CCS[C@H]1[C@@H](C(=O)O)[C@H](c2ccc(C)cc2)N(S(=O)(=O)c2ccc(C)cc2)[C@@H]1CC | 0 | 0.788 (inactive) | -0.751 (inactive) | -1.03 (inactive) | 0.257 (inactive) | -0.0137 (inactive) | -0.419 (inactive) | 0.843 (inactive) | -0.702 | -0.167 |
| CC(=O)n1cc(C(O)C2C=CC3C(=O)N(c4ccccc4)C(=O)C3N2Nc2ccc([N+](=O)[O-])cc2)c2ccccc21 (stereo not given) | -0.768 | -0.199 (inactive) | -1.15 (inactive) | 0.835 (inactive) | 1.25 (inactive) | 0.241 (inactive) | -1.34 (inactive) | -0.885 (inactive) | -0.669 | -0.0391 |
| COc1ccccc1CN1C(=O)c2ccccc2[C@@H](C(=O)NC2CC2)[C@@H]1c1ccc(CO)cc1 | 0.103 | -0.561 (inactive) | 0.84 (inactive) | -0.245 (inactive) | -0.342 (inactive) | 0.184 (inactive) | 0.421 (inactive) | 0.119 (inactive) | 0.407 | -0.0085 |
| C=C[C@H](CO[Si](CC)(CC)CC)N(Cc1ccc(OC(C)=O)c(OC)c1)S(=O)(=O)c1ccc(Br)cc1 | -0.423 | -0.128 (inactive) | -0.649 (inactive) | -1.38 (inactive) | -0.649 (inactive) | 0.292 (inactive) | 0.93 (inactive) | 1.67 (inactive) | -3.37 | 0.0487 |
| CCCC[C@H]1OB(O)C[C@H]2C1=C(COC)Cn1c(=O)n(-c3ccccc3)c(=O)n12 | -0.248 | -0.607 (inactive) | -0.228 (inactive) | -0.485 (inactive) | 0.0937 (inactive) | 0.523 (inactive) | 0.451 (inactive) | 0.452 (inactive) | -0.214 | -0.053 |
